The list is not random: actives were taken first. Their share in the collection is about 3.5%.
Pf apPOL block: Pf-apPOL inhibitors, biochemical, fluorescence; Recombinant Pf-apPOL, molecular beacon fluorescence, 1.5 h; AID 1794808, 2022; Plasmodium falciparum apicoplast DNA polymerase (apPOL); 0.25% of 210,000 active; inhibition, % at 10 µM
mHTT CaM bind: mutant huntingtin-calmodulin interaction inhibitors – biochemical, AlphaScreen, primary screen | AlphaScreen His-mHTT/GST-CaM binding, luminescence | inhibition, % at 15 µM | 3.6% of 190,000 active | AID 1671202, 2021;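 note: 0% = both proteins with DMSO and 100% = one protein alone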
Active calls of the source: *; / = no result shown. Cut-off read from the data, not from the text of the source: active = inhibition above about 50%; inactive = the rest.

SMILES	Pf apPOL block	mHTT CaM bind
Cc1cccc(C(=O)N2CCc3c(c(C(=O)NCc4ccc(F)cc4)nn3C)C2)c1	-10.3	73.0*
COc1ccc(NC(=O)C2C3CCCCC32)cc1 (stereo not given)	-4.9	-7.7
O=S(=O)(Cc1ccccc1Cl)N1CCc2nc(-c3ccc(F)cc3)ncc2C1	2.9	-2.2
Cc1ccccc1NS(=O)(=O)c1ccccc1[N+](=O)[O-]	0.1	6.7
CN(C)c1ccc(C(=O)Nc2nnc(-c3ccc(Br)cc3)o2)cc1	-30.5	60.4*
O=C(O)CCCCc1cc2c(s1)CCCC(=O)N2	-2.8	0.9
Cc1c(Cl)c([N+](=O)[O-])nn1CC(=O)Nc1ccc(S(N)(=O)=O)cc1	14.6	0.0
CCn1cc(CN2CCC(C(=O)NCc3ccc(N(C)C)cc3)CC2)c2cc(OC)ccc21	-1.6	55.8*
COc1ccc(/C=C2\C=C(c3ccccc3)N(c3ccc(O)cc3)C2=O)cc1	1.6	59.0*
COc1cc(CN2CCN(c3ccc([N+](=O)[O-])cc3)CC2)cc(I)c1O	-6.7	42.0
O=C1CCC(=O)N1c1ccc(Nc2ccc3c(c2)CCC3)c([N+](=O)[O-])c1	-13.5	74.0*
COc1ccc(CONS(=O)(=O)c2ccc(NC(C)=O)cc2)cc1	-1.0	2.0
CCCN1CCC(=O)N([C@H](COc2ccccc2)c2ccccc2)CC1	-9.3	22.1
CC1(C)CC(=O)C2=C(C1)N(c1ccc(Br)cc1F)C(N)=C(C#N)C2c1cccs1 (stereo not given)	6.2	52.0*
CCCN1CCCc2cc(CCNC(=O)COCC)ccc21	-4.6	58.7*
O=C(c1cccnc1)N1CCN(Cc2cccc([N+](=O)[O-])c2)CC1	2.3	-6.4
COc1cccc(C2Nc3ccc(C(C)=O)cc3C3C=CCC32)c1OC (stereo not given)	0.0	64.0*
CN(CCc1ccncc1)C(=O)CCC1CCN(c2cc(NC3CC3)ncn2)CC1	1.3	5.9
CCN(CC)C(=O)C12CC3CCC1(C)C3(C)CO2 (stereo not given)	-10.0	-3.0
O=c1[nH]c2ccc(S(=O)(=O)Nc3cccc(C(F)(F)F)c3)cc2[nH]c1=O	-7.0	-2.0
O=C1CN(S(=O)(=O)c2ccc(Br)cc2)c2ccccc2N1	-155.0	-5.2
CCOc1ccccc1CNC(=O)c1cc2n(n1)CCCN(Cc1cccc(F)c1)C2=O	1.0	1.7
COc1ccccc1-c1noc(C2CCCN2C(=O)Nc2ccc(F)cc2F)n1 (stereo not given)	-0.3	-5.9
CSc1ccccc1NC(=O)C1CC(=O)N(c2ccc3c(c2)CCN3C(=O)C2CC2)C1 (stereo not given)	-4.4	4.3
CCNC(=O)Nc1cc(C)ccc1N1CCCN(Cc2ccc(C)cc2)C1=O	-0.8	-1.6
SMILES	Pf apPOL block	mHTT CaM bind
Cn1cc(-c2nc(C(=O)NCc3ccc(F)cc3Cl)cs2)c2cccnc21	-4.5	2.1
CCOc1ccc(N(C(=O)CC)C2C=CS(=O)(=O)C2)cc1 (stereo not given)	-11.3	1.7
COc1ccc(C(=O)NC(c2ccccc2)c2ccccc2)cc1OC	-5.7	-3.4
CCn1c(C2CCN(S(=O)(=O)c3ccc4c(c3)CCCC4)C2)nc2ccncc21 (stereo not given)	10.8	92.6*
CCCCC(=O)NC(c1ccc(C)cc1)c1ccc2cccnc2c1O (stereo not given)	1.3	100.0*
OCCn1c(-c2ccc(I)cc2)csc1=Nc1ccccc1	-1.5	66.0*
O=C(Cn1nnc(-c2ccccc2Cl)n1)Nc1cccc(Br)c1	1.6	-3.0
COc1cc(O)c(C(CCN2CCCC(C)C2)c2ccc3c(c2)OCO3)c(OC)c1 (stereo not given)	7.0	32.9
COc1ccc2c(c1)NC1(CCN(C(=O)Cc3cccc(F)c3)CC1)c1cccn1-2	1.8	73.3*
Clc1nc(NCc2ccco2)nc(Oc2ccccc2)n1	-5.4	53.0*
CCOc1ccc(/C=c2\sc3nc(-c4ccc(C)cc4)nn3c2=O)cc1OC	0.5	-4.0
COc1ccc2nc(NC(=O)Cn3c(-c4ccccc4F)nc4ccccc4c3=O)sc2c1	-8.4	100.0*
CN(C)c1ncnc2c1C(c1ccc(Br)cc1)c1c(ncnc1N(C)C)O2	-3.5	11.0
Cc1c(Cl)cccc1NC(=O)C(=O)NCC(O)c1ccc(C(F)(F)F)cc1 (stereo not given)	-5.0	-15.0
CC1=NN(c2ccccc2)C(=O)/C1=C/c1ccc(N)cc1	-4.7	57.0*
COc1cccc(CNC(=O)C2CCCN(c3nnc4c(Cl)cccn34)C2)c1OC (stereo not given)	-0.7	4.7
CC(=O)c1ccc(NC(=O)N2CC3CC(NC(=O)c4cccnc4)C2C3)cc1 (stereo not given)	-4.5	1.9
O=C1c2ccccc2C(=O)c2c1oc1c3c(ccc21)OCN(CCC1=CCCCC1)C3	-0.9	79.0*
O=C(NCc1ccc(F)cc1F)c1ccc(F)cc1	-14.2	/
NS(=O)(=O)c1ccc(NS(=O)(=O)c2ccc(NC(=O)c3ccccc3[N+](=O)[O-])cc2)cc1	-8.9	4.6
COc1cc(/C=C2\C(=O)NN(c3ccc(Cl)c(Cl)c3)C2=O)ccc1O	-4.9	34.0
COc1ccc(C2CC(O)(c3ccccc3)Oc3cc(OC)c(OC)c(OC)c32)cc1 (stereo not given)	-1.5	86.3*
COc1cccc(C2CC(C(F)(F)F)n3ncc(C(=O)N4CCOCC4)c3N2)c1 (stereo not given)	-4.3	-1.9
CCC(=O)N1CCc2cn(CC)c3cccc(c23)C1	-2.9	28.4
COCCn1cc2c3c(cccc31)CN(C(=O)Cc1cccc(OC)c1)CC2	-5.6	45.8
SMILES	Pf apPOL block	mHTT CaM bind
O=C(c1ccco1)N1CCN(C(=O)c2coc(=O)c3ccccc23)CC1	-0.8	-3.0
COc1ccc(-c2[nH]n(-c3nc4ccccc4s3)c(=O)c2C=NCc2ccccn2)cc1	-5.9	84.0*
Cc1ccc(N2C(=O)C3C4C=CC(C4)C3(C)C2=O)cc1Cl (stereo not given)	-3.5	-5.0
O=C(c1c(F)cccc1F)N1CCN=C1SCc1ccccc1F	-19.8	-25.0
c1ccc(Cn2c(-c3ccccc3)csc2=Nc2ccccc2)cc1	/	-2.3
Nc1c(S(=O)(=O)O)cc(Nc2ccc(Nc3nc(Cl)nc(Nc4ccc(S(=O)(=O)O)cc4)n3)c(S(=O)(=O)O)c2)c2c1C(=O)c1ccccc1C2=O	42.6	/
O=C(C1CCC1)N1CCC(c2noc(-c3ccccc3)n2)CC1	-9.1	-12.4
COc1cccc(C2=NC(C)(C)NC(c3cc(Br)ccc3O)C2)c1 (stereo not given)	-4.0	100.0*
COc1cccc(C=C2Oc3cc(OC(=O)c4cccc([N+](=O)[O-])c4)ccc3C2=O)c1OC	5.1	5.6
COc1cccc(Nc2ccc(-c3ccccc3)nn2)c1	-5.6	/
CC(=O)N(Cc1ccc2c(c1)OCO2)Cc1cc(-c2ccc(C)cc2C)on1	-3.2	61.2*
Fc1ccccc1C1C=C(c2cccs2)Nc2ncnn21 (stereo not given)	-3.9	13.0

Screening data: PubChem BioAssay, University of Kansas High Throughput Screening Laboratory
